# Tested on: MILI (PIWIL2) piRISC loaded with L1MC piRNA (26 nt)
# Experiment: pre-steady-state target cleavage rate (min^-1); guide: L1MC piRNA 5'p-UAACUAAAUACUAUGCAAGCUGUAGG; MIWI and MILI are mouse PIWI proteins and EfPiwi is from a freshwater sponge; tags in brackets are library labels; higher = faster piRNA-guided slicing of the target
# Conditions: auxiliary factor: none (no GTSF1)
# How it was run: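 At 33 °C in HEPES–potassium acetate buffer, a transcribed, DNA-blocked target RNA library […] was exposed for 0–8 or 0–960 min to 1 nM active affinity-purified piRISC carrying a single synthetic guide, with or without 500 nM GTSF1 partner protein. Uncleaved targets were sequenced and normalised to depth and to weakly complementary targets. With three trials pooled and k3 capped at 0.0001 min^-1, a burst-and-steady-state fit produced the pre-steady-state cleavage rate.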
# 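Also: 1 nM active piRISC with 0.1 nM target library at 33 °C single turnover.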
row,Sequence,pre-steady-state target cleavage rate
1,UCCUGGAUGUCGAACCAUUGUAAUUAGUUA,< 0.0001
2,UCCUGGAUGUCGAACGUUAGUAUAUAGUUA,< 0.0001
3,UCCUGGAUCAGCUUCCAUAGUAUUAAGUUA,< 0.0001
4,UCCUGGAUGUCGAAGCAUUGUAUAUAGUUA,< 0.0001
5,UCCUGGAUGUCGAACGAUGAGUAUUUAGUUA,< 0.0001
6,UCCUGGAUGUCGAACGUAAGUAAUUAGUUA,< 0.0001
